Data published in PubChem BioAssay (NCATS).
Records with an inconclusive call do not appear. Entries that show only a call come without a potency. Calls of active or inactive are those of the source. Calls follow the shape of the dose curve; as a rule, active = well fitted curve in the direction sought with a large enough effect; inconclusive = small, poorly fitted or top-dose-only effect, or another doubt; inactive = no such curve, though single readings can be large; an effect the other way counts as inactive or inconclusive.

Columns and labels:
[1] = ZIKV-mCherry secondary qHTS for Zika virus inhibitors (AID 1347158); also: top concentration of the series differs between compounds
Outline: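 Vero cells, 5,000/well, plated overnight at 37 °C, then compound added and infected with recombinant ZIKV-mCherry at MOI 1 for 48-72 h. PFA-fixed, Hoechst nuclear stain, high-content imaging; cells with mCherry intensity above 450 RFU scored infected, reported as percent infection.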

[2] = tested on: Zika virus NS2B-NS3 protease (linked); assay: 384 well plate NINDS AMC confirmatory qHTS for Zika virus inhibitors (AID 1347163); details: Recombinant NS2B-NS3 protease, Ac-VKTGKR-AMC fluorescence; also: potency is read from the fitted curve at half-maximal effect; nearly all actives have a fitted effect of over 50% in size
From the text: Description: Assay Submitters (PI): Avindra Nath, Ph.D., National Institute of Neurological Disorders and Stroke (NINDS), Bethesda, MD Radhakrishnan Padmanabhan, Ph.D., Georgetown University (GU), Washington D.C. Zika Virus causes congenital defects, including microcephaly and is associated with Guillain-Barre syndrome, eningoencephalitis and myelitis in infected adult. […] Using a target-based approach, we hope to establish a screening paradigm to uncover novel, cell-active NS2B-NS3 protease (Zika Virus) specific inhibitors from NCATS' collection of small molecules using qHTS. […] Four assay panel was created to identify potential Zika Virus inhibitors. Namely, (1) GU unlinked NS2B-NS3 AMC tagged protease qHTS, (2) GU unlinked NS2B-NS3 Rhodamine tagged protease qHTS, (3) NINDS linked NS2B-NS3 AMC tagged protease qHTS, (4) NINDS linked NS2B-NS3 Rhodamine tagged protease qHTS. Active compounds are validated using a secondary assay in 384 well plate format. Early Translation Branch (ETB) National Center for Advancing Translational Sciences (NCATS), Rockville, MD National Institute of Health (NIH), Bethesda, Maryland
384-well NINDS AMC Assay The protease was diluted to 7.5 nM, 40.9 nM, or 82 nM in assay buffer and dispensed into a 96-well PCR plate (Applied Biosystems); 20 or 22 microL was transferred to a black 384-well assay plate (final protease concentration of 5 nM, 30 nM, or 60 nM, respectively). Compounds (3 microL, 1 microM - 10 mM, DMSO) were diluted and transferred to the assay plate (final concentrations ranged from 100 nM to 1 mM). Compounds were incubated with protease for ~15 minutes. The substrate, Ac-VKTGKR-AMC (Genscript), was dissolved in DMSO to a concentration of 6 mM and further diluted into assay buffer to a working concentration of 180 microM, then dispensed into a 384-well preparation plate (Eppendorf). A multichannel repeat pipettor was used to add 3 or 5 microL of substrate to the assay plate to give a final concentration of 30 microM. The plate was incubated in the dark at room temperature. After 25 minutes, the fluorescence intensity (excitation: 355 nm, emission: 460 nm) was measured and normalized to no-enzyme and no-inhibitor controls. Aprotinin39 (VWR) was used as an intraplate control.

[3] = tested on: Zika virus NS2B-NS3 protease (linked construct); assay: 384 well plate NINDS Rhodamine confirmatory qHTS for Zika virus inhibitors (AID 1347164);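 also: fluorescence from protease cleavage of Ac-LKRR-rhodamine 110 substrate; nearly all actives have a fitted effect of over 65% in size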; also: potency is read from the fitted curve at half-maximal effect
Outline: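 Linked NS2B-NS3 protease (final 5, 30 or 60 nM) preincubated ~15 minutes with compounds, then 10 microM Ac-LKRR-Rhodamine 110 added. Fluorescence (485/538 nm) read after 25 minutes at room temperature, normalized to no-enzyme and no-inhibitor controls.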

[4] = tested on: Zika virus NS2B-NS3 protease (linked construct); assay: Primary screen NINDS Rhodamine qHTS for Zika virus inhibitors (AID 1347160); also: nearly all actives have a fitted effect of over 55% in size
Outline: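 Percent inhibition, normalized to uninhibited and enzyme-free controls, is fitted to a 4-parameter Hill equation. Fluorescence change comes from a 15-min cleavage of 1.5 microM bis-peptide Rhodamine110 substrate by 25 nM linked NS2B-NS3 at room temperature.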

[5] = biological target: Lysine-specific demethylase 5B (Homo sapiens) (UniProt Q9UGL1); assay: Optimization screen for KDM5B Histone Demethylases FDH coupled qHTS against the LOPAC library (AID 1347166)
Outline: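 KDM5BDeltaAP (200nM final) preincubated 10 min with compound, then 12.5uM H3K4Me3, 25uM a-ketoglutarate, ascorbate, Fe(II), NAD+ and FDH added; 50mM HEPES pH 7.5, 0.01% Tween-20. NADH fluorescence (340/450 nm) change over 30 min, room temperature.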

[6] = Confirmatory screen NINDS Rhodamine qHTS for Zika virus inhibitors (AID 1347161); also: nearly all actives have a fitted effect of over 60% in size; also: potency is read from the fitted curve at half-maximal effect
Outline: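 Rhodamine110-peptide cleavage (1.5 µM substrate) by 25 nM linked NS2B-NS3 enzyme at pH 8.0 (Tris, Tween 20), after 15 min RT preincubation with compounds; 15-min fluorescence change normalized to controls and Hill-fitted.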

[7] = HepG2 cells viability qHTS for Zika virus inhibitors (AID 1347168)
Outline: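 Counter-screen for cytotoxicity of hits from NS2B-NS3 protease qHTS. Overnight-attached cells (2.5 x 10^5 cells/mL, DMEM/4% FBS) were dosed in titration, incubated 24 to 48 hours, then assayed by CellTiter Glo.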

[8] = Tertiary RLuc qRT-PCR qHTS assay for Zika virus inhibitors (AID 1347169); also: nearly all actives have a fitted effect of over 55% in size; also: potency is read from the fitted curve at half-maximal effect
Outline: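 Vero cells (1,000/well) infected with recombinant ZIKV-RLuc (Cambodian) at MOI 1-2 after compound addition, 48-72 hrs at 37 degrees C. Live-cell Renilla luciferase substrate added; luminescence read after 1-1.5 hrs.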

Chain of Lysine-specific demethylase 5B (Homo sapiens) (Q9UGL1 whole entry, looked up): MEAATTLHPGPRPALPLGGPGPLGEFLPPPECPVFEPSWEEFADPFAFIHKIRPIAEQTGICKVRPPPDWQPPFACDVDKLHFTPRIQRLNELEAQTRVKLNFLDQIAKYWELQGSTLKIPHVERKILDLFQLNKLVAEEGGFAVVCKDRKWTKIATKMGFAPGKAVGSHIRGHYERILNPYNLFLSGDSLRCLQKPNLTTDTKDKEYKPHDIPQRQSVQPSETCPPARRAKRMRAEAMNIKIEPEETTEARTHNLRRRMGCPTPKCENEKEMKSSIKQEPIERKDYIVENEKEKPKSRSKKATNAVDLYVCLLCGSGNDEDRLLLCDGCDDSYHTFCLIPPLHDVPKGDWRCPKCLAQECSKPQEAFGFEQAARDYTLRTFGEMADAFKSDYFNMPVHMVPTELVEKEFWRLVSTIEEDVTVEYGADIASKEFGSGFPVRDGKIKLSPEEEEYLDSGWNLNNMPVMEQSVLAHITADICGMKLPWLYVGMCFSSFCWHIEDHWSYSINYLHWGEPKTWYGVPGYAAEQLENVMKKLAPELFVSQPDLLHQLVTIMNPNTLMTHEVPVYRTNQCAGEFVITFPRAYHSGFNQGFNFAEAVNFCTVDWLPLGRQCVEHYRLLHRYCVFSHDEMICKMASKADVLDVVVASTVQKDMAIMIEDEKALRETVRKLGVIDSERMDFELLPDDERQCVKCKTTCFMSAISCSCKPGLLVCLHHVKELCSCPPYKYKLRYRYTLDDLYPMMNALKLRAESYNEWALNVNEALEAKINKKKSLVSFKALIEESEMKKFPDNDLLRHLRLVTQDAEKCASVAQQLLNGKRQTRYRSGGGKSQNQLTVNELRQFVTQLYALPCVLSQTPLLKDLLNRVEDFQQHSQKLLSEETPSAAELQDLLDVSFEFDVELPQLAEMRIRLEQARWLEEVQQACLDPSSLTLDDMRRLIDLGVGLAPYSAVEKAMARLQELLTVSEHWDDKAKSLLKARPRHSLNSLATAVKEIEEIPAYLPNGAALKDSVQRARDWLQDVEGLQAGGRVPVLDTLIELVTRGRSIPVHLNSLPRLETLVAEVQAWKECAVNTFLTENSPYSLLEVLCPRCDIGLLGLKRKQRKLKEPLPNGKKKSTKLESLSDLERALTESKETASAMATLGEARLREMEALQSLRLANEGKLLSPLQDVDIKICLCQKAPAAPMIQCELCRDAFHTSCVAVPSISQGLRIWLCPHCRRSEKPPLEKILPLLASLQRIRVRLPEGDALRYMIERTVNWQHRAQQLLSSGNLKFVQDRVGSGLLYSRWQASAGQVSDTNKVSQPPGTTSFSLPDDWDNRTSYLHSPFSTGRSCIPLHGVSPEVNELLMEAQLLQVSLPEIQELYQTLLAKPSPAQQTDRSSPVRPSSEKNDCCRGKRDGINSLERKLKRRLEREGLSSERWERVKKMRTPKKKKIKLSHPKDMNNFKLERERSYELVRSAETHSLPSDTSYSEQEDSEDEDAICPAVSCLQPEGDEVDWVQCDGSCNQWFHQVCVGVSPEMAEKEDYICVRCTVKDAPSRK

C[C@H](NC(=O)C(=O)Nc1ccccc1C(C)(C)C)C(=O)N[C@@H](CC(=O)O)C(=O)COc1c(F)c(F)cc(F)c1F
outcome [1]: inactive

O=c1cc(-c2ccccc2)oc2cc(O)c(O)c(O)c12
outcome [1]: inactive
Potency [2]: 141 µM (active)

CC1(C)CCC(CN2CCN(c3ccc(C(=O)NS(=O)(=O)c4ccc(NCC5CCOCC5)c([N+](=O)[O-])c4)c(Oc4cnc5[nH]ccc5c4)c3)CC2)=C(c2ccc(Cl)cc2)C1
Potency [2]: 31.6 µM (active)
Potency [3]: inactive

COc1ccccc1N1CCN(CCCNc2cc(=O)n(C)c(=O)n2C)CC1
Potency [4]: inactive
outcome [5]: inactive

C[N+](C)(C)CCCCCC[N+](C)(C)C
outcome [5]: inactive

Cc1cccc(C)c1OCC(C)N (stereo unspecified)
outcome [5]: inactive

COc1cccc(-c2cc(=O)c3ccccc3o2)c1N
outcome [5]: inactive

CC(C)C(=O)Oc1ccc(CO)cc1[C@H](CCN(C(C)C)C(C)C)c1ccccc1
Potency [4]: inactive

O=C1NCC2(CCN(CCc3ccccc3)CC2)O1
outcome [5]: inactive

CS(=O)c1ccc(-c2nc(-c3ccc(F)cc3)c(-c3ccncc3)[nH]2)cc1 (stereo unspecified)
Potency [4]: inactive
Potency [6]: inactive
outcome [7]: inactive

NC(N)=Nc1nc(CSCC/C(N)=N/S(N)(=O)=O)cs1
outcome [5]: inactive

O=C1NC(=O)C(c2ccccc2)(c2ccccc2)N1
outcome [5]: inactive

Cc1ccn(-c2ccc(-c3ncco3)cc2)c(=O)c1-c1ccc2nc(N)ncc2c1
Potency [4]: inactive
Potency [6]: 49.3 µM (active)
outcome [7]: inactive

CN[C@@H](C)C(=O)N[C@H]1CN(C(=O)CC(C)C)CC[C@H]2CC[C@@H](C(=O)NC(c3ccccc3)c3ccccc3)N2C1=O
Potency [4]: inactive

O=C(NCCN1CCOCC1)c1ccc(Cl)cc1
outcome [5]: inactive

COc1ccc(Cc2nccc3cc(OC)c(OC)cc23)cc1OC
outcome [5]: inactive

CCCNC(=O)NS(=O)(=O)c1ccc(Cl)cc1
Potency [4]: inactive
outcome [5]: inactive

CN(C)c1cc(NC(=O)CNC(C)(C)C)c(O)c2c1C[C@@H]1C[C@H]3[C@H](N(C)C)C(=O)C(C(N)=O)=C(O)[C@@]3(O)C(=O)C1=C2O
Potency [6]: 4.41 µM (active)
Potency [3]: inactive
outcome [7]: inactive
Potency [8]: inactive

NCCS
outcome [5]: inactive

CCn1cc(C(=O)O)c(=O)c2ccc(C)nc21
outcome [5]: inactive

NC(=O)c1ccc2nc(-c3ccc(Oc4ccc(Cl)cc4)cc3)[nH]c2c1
Potency [3]: 251 µM (active)
outcome [7]: inactive

CC(=O)Nc1ccc([C@H](C)C(=O)Nc2ncc(C(C)C)s2)cc1
Potency [4]: inactive
Potency [2]: 112 µM (active)
outcome [7]: inactive
Potency [8]: 1.04 µM (active)

CC(=O)CCCCn1c(=O)c2c(ncn2C)n(C)c1=O
Potency [4]: inactive
outcome [5]: inactive

CN(C)CCC(c1ccccc1)c1ccccn1 (stereo unspecified)
Potency [4]: inactive
outcome [5]: inactive

CC(=O)c1ccc(S(=O)(=O)NC(=O)NC2CCCCC2)cc1
outcome [5]: inactive

CCCCCN(C)CCC(O)(P(=O)(O)O)P(=O)(O)O
outcome [5]: inactive

CC1CCC(C(=O)N(c2cc(C#CC(C)(C)C)sc2C(=O)O)C2CCC(O)CC2)CC1 (stereo unspecified)
Potency [6]: 5.53 µM (active)
outcome [7]: inactive

CC(C)(C)c1ccc(C(O)CCCN2CCC(C(O)(c3ccccc3)c3ccccc3)CC2)cc1 (stereo unspecified)
outcome [5]: inactive

COC(=O)[C@@H]1[C@H]2C[C@H]3c4[nH]c5ccccc5c4CCN3C[C@@H]2CC[C@@H]1O
Potency [4]: inactive
outcome [5]: inactive

Cc1cc(OCCCc2c(C(=O)O)n(Cc3cccnc3)c3c(-c4c(COc5ccc(N6CCN([S+](C)(=O)[O-])CC6)cc5)nn(C)c4C)cccc23)cc(C)c1Cl
Potency [6]: 3.11 µM (active)
Potency [2]: 31.6 µM (active)
outcome [7]: inactive

CCN(CC)C(=O)c1ccc(O)c(OC)c1
outcome [5]: inactive

O=c1cc(-c2ccc(O)cc2)oc2cc(O)cc(O)c12
outcome [5]: inactive

CC(C)OC(=O)C(C)(C)Oc1ccc(C(=O)c2ccc(Cl)cc2)cc1
outcome [5]: inactive

CCN(CC)CCOC(=O)c1ccc(N)cc1
outcome [5]: inactive

CCCCC1C(=O)N(c2ccccc2)N(c2ccccc2)C1=O
outcome [5]: inactive
